PLK1 PBD block: blocks phosphopeptide binding to human PLK1 polo-box domain. Plk1 PBD binding of FITC phosphopeptide, fluorescence polarization. P53350. 2.8% of 360,000 active. Potency, µM, for inactives: max response, negative = inhibition, actives largely listed as inhibitors. AID 720504; note: series mostly up to about 57 µM; nearly all actives have a fitted effect of over 65% in size
TDP1 cell CPT: growth inhibition of DT40 Tdp1-/-;hTDP1 cells with camptothecin (screen for TDP1 inhibitors) | chicken DT40 Tdp1-/-;hTDP1 cells + 20 nM CPT, ATP luminescence, 48 h | Potency, µM (titrated, usually from 46.2 µM), for the others: at the highest dose activity change, negative = growth inhibition, actives largely listed as inhibitors | 12% of 420,000 active; note: nearly all actives have a fitted effect of over 55% in size
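Chicken DT40 Tdp1-/- cells complemented with human TDP1, 400 cells/well, exposed to compounds plus 20 nM camptothecin for at least 48 h at 37 C; viability read as ATP content by CellTiter-Glo luminescence.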
TDP1 block: blocks human tyrosyl-DNA phosphodiesterase 1; 0.28% of 350,000 active; Q9NUW8; Potency, µM (series often up to 130 µM), without a hit: top-dose activity change, negative = inhibition, most hits filed as inhibitors; recombinant TDP1, AlphaScreen DNA substrate cleavage; AID 485290; note: nearly all actives have a fitted effect of over 40% in size
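E. coli-derived human Tdp1, 1 nM final. Cpd preinc 15 min RT; substrate 15 nM final, 5 min RT; AS bead mix 10 ug/ml final, 10 min RT. Signal loss = tyrosine-FITC cleavage. No-enzyme wells = max signal.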
VDR inh: vitamin D3 receptor (human) inhibition; P11473; VDR-SRC2-3 peptide fluorescence polarization, 2 h; Potency, µM, for the others: max response, negative = inhibition, most hits filed as inhibitors; 0.93% of 400,000 active; AID 504847
Target sequence (P11473 whole entry, looked up): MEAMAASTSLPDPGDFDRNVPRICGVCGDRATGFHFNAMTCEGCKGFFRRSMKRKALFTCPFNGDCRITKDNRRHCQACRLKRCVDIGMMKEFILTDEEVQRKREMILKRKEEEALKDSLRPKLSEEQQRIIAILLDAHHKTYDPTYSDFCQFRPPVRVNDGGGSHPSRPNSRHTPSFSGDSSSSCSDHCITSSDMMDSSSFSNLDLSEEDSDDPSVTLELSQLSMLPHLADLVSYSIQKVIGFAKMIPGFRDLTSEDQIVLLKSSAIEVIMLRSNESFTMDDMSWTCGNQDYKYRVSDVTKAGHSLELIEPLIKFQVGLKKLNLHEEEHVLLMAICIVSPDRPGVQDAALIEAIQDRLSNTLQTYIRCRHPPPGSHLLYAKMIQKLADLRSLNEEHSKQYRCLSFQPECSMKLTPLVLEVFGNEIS
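VDR–SRC2-3 interaction, FP format. Cmpds 23 nl via pintool, brief spin, 2 h ambient incubation.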
KAT2A inh: GCN5L2 (KAT2A) acetyltransferase inhibition. GCN5L2 HAT assay, ThioGlo1 CoA-SH fluorescence. Potency, µM (top dose mostly 58.9 µM), inactives show top-dose activity change, negative = inhibition, most hits filed as inhibitors. 0.21% of 390,000 active
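qHTS, 1536-well. 20nM enzyme, pH 7.5 HEPES/EDTA/Tween-20 buffer; 15 min compound preinc., RT. Start: 75uM H3(1-25), 70uM AcCoA, 50uM ThioGlo1. Read Ex340/Em540 at t=0 (autofluorescence flag) and t=20 min.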
TDP1 cell noCPT: qHTS for Inhibitors of human tyrosyl-DNA phosphodiesterase 1 (TDP1): qHTS in cells in absence of CPT | DT40 Tdp1-/- hTDP1 cells, no CPT, ATP luminescence, 48 h | Potency, µM (highest dose often 46.2 µM), for inactives: at the highest dose activity change, negative = growth inhibition, actives largely listed as inhibitors | 15% of 420,000 active; note: nearly all actives have a fitted effect of over 55% in size
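No-CPT arm: Tdp1-/-;hTDP1 DT40 cells (400/well) plus compounds, incubated ≥48 hr at 37 °C. Readout CellTiter-Glo luminescence.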
An asterisk follows results filed as active; ? = inconclusive; nt = not tested or not shown. A selection: hits, their analogues and other compounds. The true share with any hit is near 18%. Calls come from the whole dose curve; as a rule, active = well fitted curve in the direction sought with a large enough effect; inconclusive = small, poorly fitted or top-dose-only effect, or another doubt; inactive = no such curve, though single readings can be large; an effect the other way counts as inactive or inconclusive. % is set by controls: 0 for no effect and ±100 for the full control effect; potency is the fitted concentration of half-maximal effect.

SMILES	PLK1 PBD block	TDP1 cell CPT	TDP1 block	VDR inh	KAT2A inh	TDP1 cell noCPT
CCN(CC)CCCN(C(=O)c1ccco1)c1nc(-c2ccc(Cl)cc2)cs1	-7.3%	?	nt	20.9%	-7.6%	?
Cc1ccc(CCNC(=O)C2CCN(S(=O)(=O)c3ccc4c(c3)NC(=O)C(C)S4)CC2)cc1 (centres undefined)	-14.6%	?	0.2%	-8.9%	2.9%	18.4µM*
C=CCN1CC(C(=O)N(CCCN(C)C)C(=O)NCC)CC2c3cccc4[nH]cc(c34)CC21 (centres undefined)	nt	nt	6.2%	-3.2%	1.3%	nt
CC(Oc1ccc(F)cc1)C(=O)Nc1ccccc1N1CCCCC1 (centres undefined)	6.3%	?	-9.0%	-6.9%	-17.6%	16.4µM*
CC(C)NC(=O)C(=O)c1cn(C)c2ccccc12	0.5%	15.8%	1.2%	23.9%	-7.6%	-4.6%
C/C(=N\NC(=S)NCCc1ccccc1)c1ccc(C)cc1	-5.9%	?	0.0%	-1.3%	-11.1%	18.4µM*
Cc1ccc(-c2cc(-c3ccccc3)nc(N/N=C/c3cccnc3)n2)cc1	-13.6%	29.1µM*	nt	-2.8%	nt	?
CCC(=O)NC(c1ccco1)c1cc(Cl)c2ccccc2c1O (centres undefined)	nt	nt	3.8%	-17.1%	-10.5%	nt
CC1CC(C)CN(CC(O)COCc2ccccc2F)C1 (centres undefined)	4.0%	0.8%	nt	-1.7%	-17.5%	-1.9%
O=[N+]([O-])c1ccccc1S(=O)(=O)N1CCN(c2ccccc2)CC1	-5.6%	-4.9%	7.8%	-10.5%	-4.4%	-1.9%
Cc1ccc(C)c(N(CC(=O)NC2CCCC2)C(=O)c2cc3cc4cccc(C)c4nc3s2)c1	-0.8%	?	0.0%	1.3%	-6.3%	?
COc1ccc(-n2ccn(Cc3ccccc3C)c(=O)c2=O)cc1	nt	1.0%	0.0%	-3.3%	0.1%	-0.4%
COc1ccc(CN(C)C(=O)c2cccc(NC(=O)CC3SC(N4CCCCC4)=NC3=O)c2)c(OC)c1 (centres undefined)	-7.6%	5.17µM*	nt	-1.5%	nt	5.17µM*
O=C(CCCCCn1c(=S)[nH]c2ccc(N3CCOCC3)cc2c1=O)NC1CCN(Cc2ccccc2)CC1	-10.7%	16.4µM*	6.2%	4.6%	-15.4%	23.1µM*
Cc1c(Cl)c([N+](=O)[O-])nn1CCCC(=O)Nc1c(Cl)cccc1Cl	-9.8%	?	2.6%	-8.4%	0.2%	?
CC(=O)c1cccc(OCc2cc(C(=O)N3CC4C[C@@H]5CC3C[C@H](C4)C5)no2)c1	-11.5%	2.59µM*	4.7%	10.6%	-8.1%	1.46µM*
N#C/C(=C\C=C\c1ccccc1)C(=O)NCc1ccco1	-2.7%	-8.4%	7.6%	-16.9%	-4.0%	?
CC1(C)CC(NS(=O)(=O)OCC(Cl)(Cl)Cl)c2cc(C#N)ccc2O1 (centres undefined)	23.8µM*	?	nt	?	0.8%	?
Cc1ccc(S(=O)(=O)c2[nH]c(-c3ccccc3)nc2SC(C)C(=O)O)cc1 (centres undefined)	nt	1.2%	5.7%	10.0%	-1.8%	?
C=CCOc1cccn2c(N(C=O)Cc3ccc(OC)cc3)c(CC)nc12	-14.6%	18.4µM*	nt	nt	nt	11.6µM*
CCOc1ccc(CNC(=O)c2cnc(SC)nc2CC)cc1	nt	10.3%	5.7%	18.9%	1.3%	-2.4%
CN(C)CCN(Cc1ccccc1)C(c1cc2ccccc2o1)c1nnnn1C(C)(C)C (centres undefined)	-0.4%	16.4µM*	nt	nt	nt	?
CC(C)(C)c1ccc(O)c(N=Cc2cc(Br)ccc2O)c1	3.0%	?	-5.1%	-5.3%	0.0%	25.9µM*
O=[N+]([O-])c1cc(S(=O)(=O)Nc2cccc(C(F)(F)F)c2)ccc1-n1nnc2ccccc21	26.7µM*	-21.7%	9.1%	10.4%	?	?
COC(=O)/C=C1\S/C(=N/NC(=O)c2ccc(OC)cc2)NC1=O	18.9µM*	?	-2.5%	-6.8%	-6.1%	-21.4%
SMILES	PLK1 PBD block	TDP1 cell CPT	TDP1 block	VDR inh	KAT2A inh	TDP1 cell noCPT
CCOC(=O)N1CCC(NC(=O)c2cnn3c(C(F)(F)F)cc(-c4cccc(OC)c4)nc23)CC1	-7.3%	13µM*	5.3%	40.0%	-3.1%	16.4µM*
COc1ccc(C(CNC(=O)COc2cccc(C(F)(F)F)c2)N2CCCC2)cc1 (centres undefined)	3.0%	?	1.8%	6.2%	-3.2%	?
Cn1c(=O)c2c(nc(SCCN3CCOCC3)n2Cc2ccc(F)cc2)n(C)c1=O	-1.1%	-14.2%	4.1%	16.1%	-2.7%	-19.9%
COc1cc(-c2cc(NC=O)c3ncc(-c4cccc(C(=O)N(C)C)c4)n3c2)cc(OC)c1OC	-5.6%	?	nt	nt	nt	14.6µM*
COc1cc(C(=O)Nc2ccc(-n3cnnn3)c(C)c2)cc(OC)c1OC	-2.9%	-28.2%	9.1%	-6.1%	-2.0%	-18.5%
Cc1ccc2nc(-c3cccc(Cl)c3)c(Cc3ccccc3)n2c1	-5.1%	20.6µM*	nt	nt	nt	16.4µM*
Cc1ccc(S(=O)(=O)Nc2ccc3ccccc3c2[N+](=O)[O-])cc1	29.9µM*	?	nt	-15.8%	nt	?
